This note sets out measurements from PubChem BioAssay (NCI).

Compounds without any hit were thinned out: in the full panel of roughly 79,000, 15% have a hit. Values without a mark were called inactive. Active and inactive are the calls of the source. Rule as the data show it: active = growth inhibition above about 70%; inactive = the rest.

Assay [1] is described as follows: NCI Yeast Anticancer Drug Screen. Data for the rad50 strain (AID 155).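 Also: 0% = growth of vehicle-only cultures of the same strain.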 Conditions: S. cerevisiae rad50 strain growth inhibition; at 50.0 µM; hits give high values. In a few lines: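 Relative growth inhibition (compound vs vehicle) was measured in yeast with a defined repair-gene alteration.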
A short description of assay [2]: NCI Yeast Anticancer Drug Screen. Data for the mec2-1 strain (AID 157). The conditions noted are these: S. cerevisiae mec2-1 strain, at 50.0 µM, hits give high values. In a few lines:
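Mutant yeast (mec2-1) grown with compound; growth inhibition relative to vehicle control reported.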

Assay [3] is described as follows: NCI Yeast Anticancer Drug Screen. Data for the sgs1 mgt1 strain (AID 161).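 Also: 0% = growth of cultures given vehicle only.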 The conditions noted are these: S. cerevisiae sgs1 mgt1 strain, at 50.0 µM, hits give high values. In short, it runs like this: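 Compounds are added to genetically altered yeast, and growth is compared with cultures given vehicle alone to give percent inhibition.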
A short description of assay [4]: NCI Yeast Anticancer Drug Screen. Data for the cln2 rad14 strain (AID 165).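 Also: 0% = growth equal to vehicle treated cultures.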 The conditions noted are these: S. cerevisiae cln2 rad14 strain, at 50.0 µM, hits give high values. In a few lines: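 Readout is yeast growth inhibition versus vehicle-treated controls, using a strain with cln2 and rad14 alterations exposed to compound.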
Assay [5] is described as follows: NCI Yeast Anticancer Drug Screen. Data for the bub3 strain (AID 167). Conditions: S. cerevisiae bub3 mutant strain, at 50.0 µM, hits give high values. In short, it runs like this:
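Screening used yeast with an engineered genetic alteration affecting cell cycle control. Compound-exposed cultures were compared with vehicle cultures, and reduced growth was taken as inhibition.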

The nature of assay [6]: NCI Yeast Anticancer Drug Screen. Data for the mlh1 rad18 strain (AID 175). The conditions noted are these: S. cerevisiae mlh1 rad18 strain growth inhibition; at 50.0 µM; hits give high values. In a few lines: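 Genetically defined yeast (DNA repair-deficient) exposed to compounds; growth inhibition determined relative to vehicle.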

Regarding `CCN(CC)Cc1ccccc1CO`, the growth inhibition was 3.05% in assay [1]; 6.15% in assay [2]; 2.2% in assay [3]; 9.75% in assay [4]; 9.6% in assay [5]; 0.5% in assay [6].
As for `COc1ccc2c(c1)OC1c3ccccc3OCC21` (stereo not given), the growth inhibition in assay [1] is 26.1%; in assay [2], 11.6%; in assay [3], 15.8%; in assay [4] it was 12.3%; in assay [5], 27.9%; in assay [6], 30.2%.
As to `O=Cc1ccc(OCc2cccc([N+](=O)[O-])c2)cc1`, the growth inhibition in assay [1] was 6.6%; in assay [2], 27.1%; in assay [3], 26.4%; in assay [4] it was -2.6%; in assay [5], 31.4%; in assay [6], 47%.
With `COC(CCC#N)c1ccc(Cl)cc1` (stereo not given), the growth inhibition is -31.9% in assay [1]; -20.6% in assay [2]; -26.6% in assay [3]; 1.7% in assay [4]; -31.9% in assay [5]; -26.6% in assay [6].
For `c1ccc(C2=NCC(c3ccccc3)(C3(c4ccccc4)SCCCS3)O2)cc1` (stereo not given), the growth inhibition in assay [1] was 30.8%; in assay [2] it was 5.15%; in assay [3] it was 12.7%; in assay [4], -13.8%; in assay [5], -3.35%; in assay [6], 6.55%.
Take `CCCCOC(=O)C(C)C(=O)CCC(C)CC` (stereo not given): the growth inhibition was 4.55% in assay [1]; 2.6% in assay [2]; -1.1% in assay [3]; -7.05% in assay [4]; 8.2% in assay [5]; 3.85% in assay [6].
As to `COC(=O)c1nc(N)nc(N)c1[N+](=O)[O-]`, the growth inhibition in assay [1] is -8.45%; in assay [2], -17.7%; in assay [3], -22.6%; in assay [4] it was -15.2%; in assay [5] it was -4.05%; in assay [6] it was -14.9%.
As to `CC(O)C(C)[N+](=O)[O-]` (stereo not given), the growth inhibition was 9.4% in assay [1]; 0.5% in assay [2]; -2.8% in assay [3]; 11.6% in assay [4]; 5.7% in assay [5]; -1.05% in assay [6].
For `OC12c3ccccc3C1CCCCCC21OCCCO1` (stereo not given), the growth inhibition is -9.4% in assay [1]; -27.8% in assay [2]; -31.8% in assay [3]; -17.4% in assay [4]; -8.4% in assay [5]; -19.9% in assay [6].
For `CCCCCCCCCCCC(=O)NC(=S)Nc1ccc(N(C)C(C)=O)cc1`, the growth inhibition was 90.5% (active) in assay [1]; 92.8% (active) in assay [2]; 92.5% (active) in assay [3]; 87.6% (active) in assay [4]; 90% (active) in assay [5]; 91.9% (active) in assay [6].
`C[N+](C)(C)CCCOC1=Nc2ccccc2O/C1=C/c1ccccc1`: the growth inhibition is -52.2% in assay [1]; 2.1% in assay [2]; -6.3% in assay [3]; -27.4% in assay [4]; -4.1% in assay [5]; 18.5% in assay [6].
With `CC1=CC[C@](C)(O)[C@@]2(C)CC[C@H]3C(=C(C)C)C(=O)C[C@]3(C)C[C@H]12`, the growth inhibition in assay [1] was 9%; in assay [2], 1.3%; in assay [3], 19.9%; in assay [4], 33.4%; in assay [5], 10.2%; in assay [6], 17.5%.
With `O=C(O)C1CC=CCC1C(=O)O` (stereo not given), the growth inhibition in assay [1] is 8.5%; in assay [2], -7.45%; in assay [3], -12.4%; in assay [4], -45.9%; in assay [5], 1.4%; in assay [6] it was 9.95%.
Take `CN1CCCCC1=O`: the growth inhibition in assay [1] is -0.15%; in assay [2], -2.6%; in assay [3] it was 6.15%; in assay [4], 8.65%; in assay [5] it was 8.65%; in assay [6], 9.8%.
For the compound `Nc1ccc2c(c1)-c1ccccc1C2O` (stereo not given), the growth inhibition was -1.2% in assay [1]; -19.1% in assay [2]; -37.8% in assay [3]; -60.9% in assay [4]; -17.1% in assay [5]; -16.4% in assay [6].
Regarding `O=C(Oc1c(Br)cc(Br)cc1C(=O)Oc1ccccc1)C(=O)Oc1c(Br)cc(Br)cc1C(=O)Oc1ccccc1`, the growth inhibition in assay [1] was 52.7%; in assay [2], 23.9%; in assay [3] it was 19.9%; in assay [4], 28.8%; in assay [5], 51.2%; in assay [6], 32.6%.
Consider `COc1ccc(-n2c(=O)c(N=Nc3ccccc3)c(O)n(-c3ccccc3OC)c2=S)cc1`, for which the growth inhibition is 39.5% in assay [1]; -13.6% in assay [2]; 40.5% in assay [3]; -13.7% in assay [4]; 8.95% in assay [5]; 15.3% in assay [6].
On to `C#CCNC(=O)NC(CCCCNC(=O)OCc1ccccc1)C(=O)OCc1ccccc1` (stereo not given), for which the growth inhibition was -7.05% in assay [1]; 2.9% in assay [2]; -10.8% in assay [3]; 10.3% in assay [4]; 3.55% in assay [5]; -4.8% in assay [6].
On to `O=C1C2=C(Nc3cc(Cl)ccc3N2)OC1c1ccc(C2OC3=C(Nc4ccc(Cl)cc4N3)C2=O)cc1` (stereo not given), for which the growth inhibition in assay [1] was -20.1%; in assay [2], 11.2%; in assay [3], -7.05%; in assay [4] it was -33.5%; in assay [5] it was -7.3%; in assay [6], 17.8%.
Turning to `Clc1ccc(-c2ncc(-c3ccccc3)o2)c(Cl)c1`, the growth inhibition in assay [1] was 9.35%; in assay [2] it was -3.4%; in assay [3], 5.65%; in assay [4], -39.9%; in assay [5], 9.2%; in assay [6], 23.2%.
